Sampled rows, rich in hits. Any-hit rate of the full collection: about 3%.
Wnt bcat act: activators of Wnt/beta-catenin signaling | Wnt/beta-catenin reporter cell assay, activator, plate reader | activation, % at 9.35 µM | 300,000 compounds, 1.2% hits | AID 743398; in the data active means activation above about 30%, passing the limit was not always enough; inconclusive means no clear call, values can overlap the other calls;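 further: 0% = neutral control wells and 100% = positive control wells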
esBAF inh: SWI/SNF esBAF complex inhibition. mouse ES cells, Bmi1-luciferase knock-in reporter, 24 h; 100% = twice the neutral-well signal. reporter increase, % at 12.5 µM. 350,000 compounds, 2% hits. AID 602393; in the data active means activation above about 40%; inconclusive means no clear call, values can overlap the other calls;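 further: 0% = median of the plate's neutral control wells and 100% = double that signal; a rise in the Bmi1 reporter signal indicates esBAF inhibition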
C2C12 statin: protects C2C12 myotubes from simvastatin toxicity; ATP luminescence, 48 h; scaled: DMSO 0, geranylgeraniol control 100; rescue of ATP level, % at 7.49 µM; 330,000 compounds, 0.78% hits; AID 602340;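 active means mean ATP rescue above about 67%, or every replicate alone reaching that limit, limit read from the data, passing the limit was not always enough; inconclusive means no clear call, values can overlap the other calls; inactive means mean under the limit and some replicate under it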;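 further: myotubes were challenged with 10 µM simvastatin during compound exposure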
MITF TRPM1 HTS: activators of MITF-driven TRPM1 promoter activity in SK-MEL-5 cells; SK-MEL-5 TRPM1-promoter luciferase, 24 h; % of positive control, neutral wells = 0; activation, % at 12.5 µM; 300,000 compounds, 0.75% hits;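 active means mean activation of at least 80% with every replicate also reaching 80%; inconclusive means mean reaches 80% but some replicate falls short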;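 further: 0% = neutral control wells and 100% = parthenolide positive control wells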
Ring1 derepress: confirmation of esBAF inhibitors: Ring1 de-repression in mouse ESCs | shares compounds with esBAF inh | mouse ESC E14, Ring1 mRNA RT-qPCR fold change | fold change at 33 µM | 550 tested, under 10 active | AID 743176;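 active means Ring1 gene expression raised more than 2-fold over untreated cells in both replicates at either tested dose; inconclusive means only one replicate above 2-fold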;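 further: Ring1 transcript normalised to actin housekeeping signal by TaqMan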
Fgf4 repress: represses Fgf4 in mouse ESCs, confirming esBAF inhibition; 550 compounds, 4% hits; shares compounds with esBAF inh; mouse ESC E14, Fgf4 mRNA qPCR fold change; hits give low values; Fgf4 expression fold change at 33 µM;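 active means Fgf4 expression under 0.8 fold of control in both repeat measurements at one or both tested doses; inconclusive means under 0.8 fold in just a single repeat measurement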;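 further: Fgf4 transcript normalised to actin in duplex TaqMan qPCR; cells exposed to compound for 24 h before lysis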
Bmi1 derepress: esBAF inhibition confirmed by Bmi1 de-repression; AID 743180; fold change at 33 µM; mouse ESE14 ES cells, Bmi1 mRNA qPCR fold; hits give high values; 550 tested, under 10 active; shares compounds with esBAF inh;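 active means Bmi1 expression fold change above 6 at either tested concentration, seen in replicate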;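 further: higher fold means more Bmi1 de-repression and stronger esBAF inhibition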
A549 tox SP: kills or reduces viability of A549 cells; shares compounds with esBAF inh; A549 cytotoxicity, plate reader; cell viability change % (negative = cytotoxic), % at 25 µM, hits read low; 550 tested, under 10 active; AID 743188; call rule not given here
HepG2 tox SP: HepG2 cell cytotoxicity at single point; activity change, negative = inhibition, % at 25 µM; plate reader; hits give low values; shares compounds with esBAF inh; AID 743189; 550 compounds, 4% hits; in the data active means activity change below about -50%
HEK293 cytotox SP: cytotoxicity in HEK293 cells; shares compounds with esBAF inh; plate reader; activity change, negative = inhibition, % at 25 µM, hits read low; 550 compounds, 3% hits; in the data active means activity change below about -38%, passing the limit was not always enough
Starred values were filed as active, the others as inactive; ? = inconclusive; · = no result shown.

SMILES | Wnt bcat act | esBAF inh | C2C12 statin | MITF TRPM1 HTS | Ring1 derepress | Fgf4 repress | Bmi1 derepress | A549 tox SP | HepG2 tox SP | HEK293 cytotox SP
CN1c2ccc(Br)cc2[C@@H]2[C@@H](CCN2C(=O)Nc2cc(F)ccc2F)[C@@H]1CO | · | -0.4 | -20.0 | · | · | · | · | · | · | ·
CO[C@H]1CN(C)C(=O)c2ccc(NC(=O)NC(C)C)cc2OC[C@@H](C)N(CC2CC2)C[C@@H]1C | · | -1.9 | 1.3 | · | · | · | · | · | · | ·
CC(=O)N(C)c1nc(-c2ccc(Cl)cc2)cs1 | · | 73.9* | -12.7 | 57.4 | 1.22 | 0.921 | 1.27 | -9.7 | -7.5 | -3.7
COc1cc2[nH]c(C(=O)N3CCc4ccccc43)cc2c(OC)c1OC | 19.1 | 58.1* | -19.9 | 42.7 | 0.939 | 1.15 | 2.14 | 4.1 | 0.9 | -3.8
CO[C@H]1CN(C)C(=O)c2cc(NC(=O)c3cccc(F)c3)ccc2OC[C@@H](C)NC[C@H]1C | · | 1.7 | -2.3 | · | · | · | · | · | · | ·
Cc1cc(NC(=O)c2ccccc2)no1 | 6.1 | 18.9 | 0.7 | 56.3 | · | · | · | · | · | ·
O=C(NC1CCCCC1)N1CCc2ccccc2C1 | 9.8 | 67.0* | -7.2 | 77.1 | 1.14 | 1 | 1.87 | -7.5 | -25.5 | -11.1
CO[C@@H]1CN(C)C(=O)c2cc(NS(=O)(=O)C3CCCCC3)ccc2OC[C@H](C)NC[C@@H]1C | · | -14.0 | -1.8 | · | · | · | · | · | · | ·
CCCC#Cc1ccc2c(c1)O[C@H](CN(C)C(=O)CN(C)C)[C@H](C)CN([C@@H](C)CO)S2(=O)=O | · | 1.5 | -6.8 | · | · | · | · | · | · | ·
O=C(C[C@H]1CC[C@H](NC(=O)c2ccc(F)cc2)[C@@H](CO)O1)NCc1ccncn1 | · | -8.8 | -7.4 | · | · | · | · | · | · | ·
Clc1ccc(-c2nnc(-c3cccc4ccccc34)o2)cc1 | 39.1* | 71.0* | -4.2 | 26.0 | 1.34 | 0.997 | 1.56 | -6.3 | 45.1 | -6.2
CC(=O)c1ccc(NC(=O)c2cc(C)nc3ccccc23)cc1 | 4.8 | 62.0* | -5.2 | 54.3 | 1.35 | 1.09 | 1.52 | 4.3 | -26.7 | -3.4
Cc1ccc(C(=O)Nc2ccc(Br)c(C(F)(F)F)c2)cc1 | · | 73.6* | -11.9 | 84.0* | 1.14 | 0.926 | 2.8 | -4.8 | 6.9 | -55.6*
Cc1cc(F)ccc1-c1cc(C(=O)Nc2ccc(F)cc2)[nH]n1 | 1.3 | 70.7* | -5.3 | · | 1.24 | 0.891 | 1.72 | -6.8 | 3.4 | -6.6
O=C(Nc1nc2ccccc2s1)C1CCN(C(=O)c2ccco2)CC1 | 0.9 | 21.1 | 3.4 | · | · | · | · | · | · | ·
Cc1ccc(Nc2ncnc3sc(C)c(C)c23)cc1 | · | 59.5* | -9.3 | 41.0 | 1.16 | 0.917 | 1.38 | -2.2 | -11.5 | -2.7
O=C(CN1C(=O)S/C(=C\C=C\c2ccccc2)C1=O)Nc1ccccc1C(=O)O | 2.3 | · | · | 4.6 | · | · | · | · | · | ·
COc1cccc(NC(=O)C(=O)NCCC2CCCCN2S(=O)(=O)c2ccccc2)c1 (centres undefined) | -2.8 | 78.9* | -3.2 | 110.4* | 0.987 | 0.941 | 1.81 | -8.8 | -33.1 | -15.4
CN(Cc1nccn1C)C(=O)c1ccc2nc(Cc3ccccc3F)oc2c1 | 15.3 | 65.3* | 2.4 | 63.3 | 0.777 | 0.85 | 1.47 | -16.2 | -47.4 | -26.5
COc1ccc2oc(-c3ccncc3)cc(=O)c2c1 | 0.7 | 13.8 | 2.4 | 31.4 | · | · | · | · | · | ·
O=C(COc1ccc(/C=N/NC(=O)c2cc3ccccc3o2)cc1Br)Nc1ccccc1 | · | ? | -131.8 | -92.9 | 0.857 | ? | 5.08 | -121.3* | -75.3* | -121.0*
CCNC(=O)O/N=C(\C)c1sc(-c2ccccc2)nc1C | 8.8 | 62.6* | -14.6 | · | 0.965 | 0.804 | 1.7 | -7.5 | -17.1 | -17.8
CCCCn1c(-c2ccco2)n[nH]c1=S | -5.7 | · | · | -4.6 | · | · | · | · | · | ·
C[C@@H]1CCCCO[C@@H](CN(C)C(=O)NC2CCCCC2)[C@H](C)CN([C@@H](C)CO)C(=O)c2cc(NS(=O)(=O)c3ccccc3)ccc2O1 | · | 4.2 | · | · | · | · | · | · | · | ·
CCCOc1ccc(C(=O)Nc2ccc(C)cc2[N+](=O)[O-])cc1 | · | 24.4 | -36.6 | 60.0 | · | · | · | · | · | ·
SMILES | Wnt bcat act | esBAF inh | C2C12 statin | MITF TRPM1 HTS | Ring1 derepress | Fgf4 repress | Bmi1 derepress | A549 tox SP | HepG2 tox SP | HEK293 cytotox SP
Cc1csc(N/N=C/c2ccccc2F)n1 | 10.9 | 62.1* | -3.7 | 49.3 | 0.996 | 0.937 | 1.55 | -5.7 | -57.4* | -1.8
Cc1ccc(OCc2cc(C(=O)NC(C)Cc3cccnc3)no2)cc1C (centres undefined) | 18.4 | 71.6* | 12.0 | 63.2 | 1.11 | 1 | 1.85 | -0.1 | -11.5 | -11.0
C=CCNc1nc(-c2ccc(O)c(C(N)=O)c2)cs1 | -2.8 | 59.0* | 11.8 | 55.2 | 1.19 | 1.04 | 1.33 | -7.4 | -36.0 | -5.9
CN(Cc1nccs1)C(=O)c1ccc2nc(Cc3ccccc3F)oc2c1 | 25.8 | 66.7* | 0.5 | 113.3* | 1.2 | 0.936 | 1.36 | -6.5 | -18.2 | -12.0
NNC(=O)c1nc2ccccc2s1 | -1.4 | 67.8* | -0.9 | · | 1.17 | 0.833 | 1.67 | -4.9 | -47.9 | -9.6
COc1ccc(NC(=O)N(C)C[C@@H]2OCCCC[C@@H](C)Oc3ccc(NC(=O)CCCN(C)C)cc3C(=O)N([C@@H](C)CO)C[C@H]2C)cc1 | · | -3.4 | · | · | · | · | · | · | · | ·
Nc1nc(SCc2ccccc2)cc(SCc2ccccc2)n1 | 39.0* | 65.2* | 2.9 | 54.0 | 1.14 | 1.08 | 1.66 | -12.4 | 1.1 | -3.6
C[C@@H]1CN([C@H](C)CO)S(=O)(=O)c2ccc(C3=CCCCC3)cc2O[C@@H]1CN(C)C(=O)C1CCOCC1 | · | -9.5 | -8.5 | · | · | · | · | · | · | ·
C=CCNc1nc(NCc2cccc(OC)c2)c2sc(-c3ccccc3)cc2n1 | -2.3 | 70.9* | -68.4 | · | 3.7* | 0.3* | 17.3* | -7.5 | -48.0 | -65.9*
COc1ccc(-c2ccc3oc(-c4ccsc4)cc(=O)c3c2)cn1 | 47.9* | 68.2* | -18.2 | 137.8* | 1.36 | 0.939 | 1.47 | -0.7 | -21.8 | -2.5
CC(C)NC(=O)N(C)C[C@@H]1Oc2ccc(NC(=O)C3CCCCC3)cc2CC(=O)N([C@H](C)CO)C[C@H]1C | · | 1.3 | -17.2 | · | · | · | · | · | · | ·
COc1cccc2oc(-c3ccco3)cc(=O)c12 | 16.8 | 27.8 | 26.8 | 76.0 | · | · | · | · | · | ·
Clc1cccc2sc(N3CCCCC3)nc12 | · | 61.1* | -0.9 | · | 1.23 | 0.933 | 1.75 | -0.8 | -0.9 | -2.8
COc1ccc(NC(=O)N[C@H]2CC[C@H](CC(=O)NC3CCC3)O[C@H]2CO)cc1 | · | -1.8 | 4.3 | · | · | · | · | · | · | ·
COc1ccc(-c2csc(Nc3cc(C)ccn3)n2)cc1C | 13.0 | 46.4* | 14.3 | 19.2 | 1.27 | ? | 1.39 | -5.7 | -19.7 | -8.5
C/C(=N\O)c1ccc2c3ccccc3n(C)c2c1 | 3.6 | 58.0* | 2.9 | 22.6 | 1.24 | 0.983 | 1.01 | -12.9 | 3.0 | -9.9
COc1cc(/C=C(\C#N)C(=O)NCC2CCCO2)ccc1O (centres undefined) | -0.8 | · | · | 36.5 | · | · | · | · | · | ·
Cn1c(COc2ccccc2)nc2ccccc21 | 42.3* | 57.2* | -0.9 | · | 1.04 | 0.894 | 1.52 | -19.7 | -23.4 | -20.8

Screening data from PubChem.
